The target in assay [1] is Bile acid receptor (Homo sapiens) (UniProt Q96RI1). Kind of assay: qHTS assay for small molecule antagonists of farnesoid X receptor signaling (AID 588526). Further: on the % scale 0 is the no-effect control and ±100 the full control effect. In short, it runs like this: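 Concentration-response titrations were fitted to the Hill equation for half-maximal inhibition and maximal response, with data normalised to 50 uM chenodeoxycholic acid and DMSO control wells. Cells: FXR-UAS-bla HEK293T, dialyzed FBS.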
In general terms: Quantitative high-throughput screening tests each substance at several concentrations.

Assay [2] in a line: qHTS assay for small molecule antagonists of peroxisome proliferator-activated receptor delta signaling (AID 588535; active means well fitted inhibition curve with a large enough effect in the signal ratio, with a control signal flat, not every such curve was filed as active; the % refers to the signal ratio;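 on max response: cells co-treated with a PPAR-delta agonist as stimulator during compound exposure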). To be noted: HEK293T PPARd-UAS-bla, beta-lactamase FRET ratio, 18 h; 460 nm channel. Put shortly: (§1)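 Inhibition of PPAR-delta response element-driven beta-lactamase expression is measured in HEK293T cells exposed to a compound titration series for 18 hrs at 37 C. Half-maximal inhibition comes from Hill equation fitting.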

The target in assay [3] is Peroxisome proliferator-activated receptor delta (Homo sapiens) (UniProt Q03181). The description is as above. Put shortly: as §1
The target of assay [4] is Peroxisome proliferator-activated receptor gamma (Homo sapiens) (UniProt P37231). The assay is described as follows: qHTS assay for small molecule agonists of peroxisome proliferator-activated receptor gamma signaling (AID 588536; active means well fitted curve in the direction sought with a large enough effect in the signal ratio, with a control signal flat, not every such curve was filed as active; the % refers to the signal ratio;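 further: 0% = DMSO basal wells and 100% = rosiglitazone at 2 µM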). In short, it runs like this: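 This is an agonist-mode beta-lactamase reporter assay in HEK293 PPAR-gamma-UAS-bla cells with 1% charcoal/dextran FBS. Compound titrations ran 16 h at 37 C before CCF4 detection. EC50 and efficacy are Hill fits scaled to 2 uM rosiglitazone (100%) and DMSO basal.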

Assay [5] has the same target. The assay is described as follows: qHTS assay for small molecule antagonists of peroxisome proliferator-activated receptor gamma signaling (AID 588537; active means well fitted inhibition curve with a large enough effect in the signal ratio, with a control signal flat, not every such curve was filed as active; the % refers to the signal ratio;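 further: reporter cells co-stimulated with 50 nM rosiglitazone agonist during compound treatment; % of control where 0% means no effect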). Put shortly:
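Compounds are tested as concentration series for inhibition of rosiglitazone-driven (50 nM) reporter expression in GeneBLAzer PPAR-gamma-UAS-bla HEK293 cells. After 16 h at 37 C, CCF4 substrate is added for 2 h at room temperature and blue/green fluorescence is measured.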

Assay [6] deals with Vitamin D3 receptor (Homo sapiens) (UniProt P11473). The assay is described as follows: qHTS assay for small molecule agonists of vitamin D receptor signaling (AID 588543).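 Further: 0% = DMSO basal and 100% = reference agonist control.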 In short, it runs like this: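 Measured: β-lactamase reporter activity (CCF4, 405 nm excitation, 460/530 nm emission) in HEK293T VDR-UAS-bla cells after 16 h compound exposure at 37 °C. Normalization against 50 nM 1α,25-dihydroxyvitamin D3 and DMSO; Hill-fit EC50.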

Assay [7] in a line: qHTS assay for small molecule agonists of retinoid X receptor alpha signaling (AID 588544).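 On activation: 0% = DMSO basal wells and 100% = reference agonist.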 To be noted: HEK293T RXRa-UAS-bla, beta-lactamase reporter, 18 h; 530 nm emission.
The target in assay [8] is Retinoic acid receptor RXR-alpha (Homo sapiens) (UniProt P19793). Described as above.
The target in assay [9] is Thyroid hormone receptor beta (Homo sapiens) (UniProt P10828). The assay is described as follows: qHTS assay for small molecule agonists of thyroid hormone receptor beta signaling (AID 588545).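 Further: 0% = DMSO only and 100% = 10 nM T3.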 In short, it runs like this:
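Efficacy and EC50 values derive from Hill fits of qHTS titration data, normalized to 10 nM T3 and DMSO-only wells. HEK 293 reporter cells were stimulated for 18 hrs at 37 C, with beta-lactamase activity measured by CCF4 fluorescence.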

Assay [10] can be described thus: qHTS assay for small molecule antagonists of retinoid X receptor alpha signaling (AID 588546; active means well fitted inhibition curve with a large enough effect in the signal ratio, with a control signal flat, not every such curve was filed as active; the % refers to the signal ratio;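 further: cells stimulated with 9-cis-retinoic acid as agonist; on the % scale 0 is the no-effect control and ±100 the full control effect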). The conditions noted are these: HEK293T RXRa-UAS-bla, beta-lactamase ratio, antagonist mode; measured here: W530 green channel, cytotoxicity proxy. Put shortly: (§2)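 Beta-lactamase reporter inhibition, read as CCF4 fluorescence ratio (ex 405, em 460/530 nm) after 2 h at RT. HEK293T UAS-bla cells, 2500/well, were stimulated with 9-cis-RA at 500 or 100 nM final alongside test compound for 18 h at 37 C.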

For assay [11], the target named is Retinoic acid receptor RXR-alpha (Homo sapiens) (UniProt P19793). The assay is described as above. The conditions noted are these: HEK293T RXRa-UAS-bla, beta-lactamase ratio, antagonist mode. In short, it runs like this: as §2
Assay [12] deals with Thyroid hormone receptor beta (Homo sapiens) (UniProt P10828). Kind of assay: qHTS assay for small molecule antagonists of thyroid hormone receptor beta signaling (AID 588547; active means well fitted inhibition curve with a large enough effect in the signal ratio, with a control signal flat, not every such curve was filed as active; the % refers to the signal ratio;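 further: cells stimulated with 0.4 nM T3 agonist during compound exposure; series mostly up to about 77 µM; on the % scale 0 is the no-effect control and ±100 the full control effect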). To be noted: TR-UAS-bla HEK293, beta-lactamase ratio, antagonist mode, 18 h. In short, it runs like this:
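TR-UAS-bla GripTite HEK293 cells in 2% charcoal/dextran FBS medium were preincubated 4 h at 37 C, given compound (0.59 nM to 92 uM) plus 0.4 nM T3 (final) for 18 h, then CCF4 for 2 h at RT; Hill fit gave IC50.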

Assay [13] can be described thus: qHTS assay for small molecule activators of the p53 signaling pathway (AID 651743; active means well fitted activation curve with a large enough effect in the signal ratio, not every such curve was filed as active; the % refers to the signal ratio; further: series mostly up to about 92 µM; % of control where 0% means no effect). The conditions noted are these: HCT-116 p53RE-bla, beta-lactamase FRET ratio, 16 h; stronger effect = higher value. Put shortly:
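Agonist-mode quantitative HTS in HCT-116 cells carrying a p53-response-element beta-lactamase reporter; 16 h compound treatment at 37 C, then FRET substrate loading for 2 h at room temperature and fluorescence read.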

Assay [14] is described as follows: qHTS assay for small molecule activators of the nuclear factor-kappa B (NF-kB) signaling pathway (AID 651749; active means well fitted activation curve with a large enough effect in the signal ratio; the % refers to the signal ratio; further: series mostly up to about 77 µM; % of control where 0% means no effect). The conditions noted are these: NF-kB-bla ME-180 cells, beta-lactamase FRET ratio, 16 h; stronger effect = higher value. Put shortly: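 Human ME-180 cervical cells with an NF-kB-bla construct; compounds added via 23 nL pin transfer, DMSO as vehicle; incubation 16 hr. Reporter activity measured by FRET disruption.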

The target of assay [15] is Voltage-gated inwardly rectifying potassium channel KCNH2 (Homo sapiens) (UniProt Q12809). Kind of assay: qHTS Assay for Small Molecule Inhibitors of the Human hERG Channel Activity (AID 588834; active means well fitted inhibition curve with a large enough effect;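 further: top concentration of the series differs between compounds; on the % scale 0 is the no-effect control and ±100 the full control effect; lower thallium flux fluorescence means stronger hERG block; nearly all actives have a fitted effect of over 50% in size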). Put shortly: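 Homogeneous FluxOR thallium flux assay using hERG-expressing U2OS cells (BacMam). Compound treatment about 10 minutes preceded stimulation; reduced fluorescence taken as channel block.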

Assay [16] addresses Vitamin D3 receptor (Homo sapiens) (UniProt P11473). Kind of assay: qHTS assay for small molecule antagonists of vitamin D receptor signaling (AID 588541).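 Further: receptor activated by calcitriol during compound treatment; series mostly up to about 77 µM; on the % scale 0 is the no-effect control and ±100 the full control effect.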 Put shortly: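 VDR-UAS-bla HEK293T cells (2000/well, 2% charcoal-stripped FBS) were treated with titrated compounds plus 1-alpha,25-dihydroxyvitamin D3 (50 nM or 3 nM final) for 16 h at 37 C. CCF4 beta-lactamase fluorescence was read; Hill fits gave IC50.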

A short description of assay [17]: qHTS assay for small molecule agonists of the antioxidant response element (ARE) signaling pathway (AID 651741; active means well fitted activation curve with a large enough effect in the signal ratio; the % refers to the signal ratio; further: % of control where 0% means no effect). In short, it runs like this: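 Reporter: beta-lactamase under ARE, stably in HepG2. Exposure: 16 h, 37 C, compounds delivered in DMSO by pin tool after 5 h cell preincubation. Readout: FRET substrate fluorescence after 2 h at RT.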
Assay [18] has as its target Glucocorticoid receptor (Homo sapiens) (UniProt P04150). The assay is described as follows: qHTS assay for small molecule antagonists of glucocorticoid receptor signaling (AID 588533; active means well fitted inhibition curve with a large enough effect in the signal ratio, with a control signal flat, not every such curve was filed as active; the % refers to the signal ratio). Put shortly: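 Antagonist-mode qHTS: compound titrations added to GRE-bla HeLa cells, then dexamethasone 2 nM final; 18 h, 37 C. CCF4 FRET fluorescence normalized to dexamethasone and DMSO; IC50 from Hill fit.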

For assay [19] the target is unchanged. Kind of assay: qHTS assay for small molecule agonists of glucocorticoid receptor signaling (AID 588532; active means well fitted curve in the direction sought with a large enough effect in the signal ratio, with a control signal flat; the % refers to the signal ratio;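 further: 100% = dexamethasone at 0.1 µM and 0% = DMSO only wells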). To be noted: HeLa MMTV-bla, beta-lactamase ratio, agonist, 18 h; stronger effect = higher value; percent of dexamethasone control, DMSO zero. Put shortly: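 MMTV-bla HeLa, beta-lactamase reporter; medium with 1% charcoal/dextran-stripped FBS; cpds up to 92 uM, 18 h, 37 C; CCF4 readout 460/530 nm; Hill fit → EC50, efficacy vs 0.1 uM dexamethasone = 100%.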

Each structure is given as a SMILES string. Records with an inconclusive call do not appear. Calls of active or inactive are those of the source. Unless noted, the call rests on the fitted dose curve.

Chain of Retinoic acid receptor RXR-alpha (Homo sapiens) (P19793 whole entry, looked up): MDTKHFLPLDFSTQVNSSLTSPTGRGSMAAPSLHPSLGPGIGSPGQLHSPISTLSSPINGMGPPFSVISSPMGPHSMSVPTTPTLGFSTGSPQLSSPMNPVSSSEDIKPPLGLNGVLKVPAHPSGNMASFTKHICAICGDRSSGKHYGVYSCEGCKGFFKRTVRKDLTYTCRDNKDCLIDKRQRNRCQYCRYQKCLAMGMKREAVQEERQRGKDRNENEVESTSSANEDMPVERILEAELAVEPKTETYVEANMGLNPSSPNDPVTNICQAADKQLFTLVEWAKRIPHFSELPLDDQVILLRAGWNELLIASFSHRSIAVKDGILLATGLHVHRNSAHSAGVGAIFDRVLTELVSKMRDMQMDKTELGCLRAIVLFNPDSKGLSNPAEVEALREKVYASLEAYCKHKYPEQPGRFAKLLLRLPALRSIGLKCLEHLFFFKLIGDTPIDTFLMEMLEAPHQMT
Chain of Bile acid receptor (Homo sapiens) (Q96RI1 whole entry, looked up): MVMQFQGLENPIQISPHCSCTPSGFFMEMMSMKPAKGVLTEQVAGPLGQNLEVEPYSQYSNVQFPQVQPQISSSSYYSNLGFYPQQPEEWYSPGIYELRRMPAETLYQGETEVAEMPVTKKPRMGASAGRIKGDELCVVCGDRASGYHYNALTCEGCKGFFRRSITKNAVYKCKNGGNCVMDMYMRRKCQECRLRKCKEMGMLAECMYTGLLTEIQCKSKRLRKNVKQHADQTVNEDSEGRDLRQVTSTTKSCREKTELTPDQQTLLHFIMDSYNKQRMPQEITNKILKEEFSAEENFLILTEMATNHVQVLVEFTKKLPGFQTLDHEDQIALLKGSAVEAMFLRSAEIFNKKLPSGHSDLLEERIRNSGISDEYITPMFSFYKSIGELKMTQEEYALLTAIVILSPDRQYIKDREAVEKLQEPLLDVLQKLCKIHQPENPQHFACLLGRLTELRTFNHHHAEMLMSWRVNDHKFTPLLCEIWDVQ
Chain of Glucocorticoid receptor (Homo sapiens) (P04150 whole entry, looked up): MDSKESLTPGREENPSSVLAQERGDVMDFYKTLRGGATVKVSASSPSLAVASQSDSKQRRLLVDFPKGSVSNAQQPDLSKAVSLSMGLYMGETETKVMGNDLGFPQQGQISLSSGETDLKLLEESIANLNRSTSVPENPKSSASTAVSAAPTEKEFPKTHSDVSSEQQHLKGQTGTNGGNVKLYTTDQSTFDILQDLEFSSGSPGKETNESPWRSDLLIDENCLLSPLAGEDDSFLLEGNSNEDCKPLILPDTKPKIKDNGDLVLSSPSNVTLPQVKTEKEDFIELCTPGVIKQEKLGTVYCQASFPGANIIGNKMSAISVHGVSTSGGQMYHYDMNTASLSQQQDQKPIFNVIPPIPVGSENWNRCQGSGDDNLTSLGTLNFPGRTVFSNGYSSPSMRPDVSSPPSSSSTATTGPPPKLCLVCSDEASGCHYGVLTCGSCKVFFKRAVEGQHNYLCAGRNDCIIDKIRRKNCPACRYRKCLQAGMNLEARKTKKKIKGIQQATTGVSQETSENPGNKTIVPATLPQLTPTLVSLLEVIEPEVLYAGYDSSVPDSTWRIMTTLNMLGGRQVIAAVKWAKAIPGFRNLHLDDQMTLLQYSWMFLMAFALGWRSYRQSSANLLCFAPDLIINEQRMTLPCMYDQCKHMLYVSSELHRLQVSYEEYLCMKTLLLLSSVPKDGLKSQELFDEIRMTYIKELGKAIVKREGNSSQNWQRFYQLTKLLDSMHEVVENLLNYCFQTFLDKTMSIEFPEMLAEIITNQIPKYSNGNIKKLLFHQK
Chain of Vitamin D3 receptor (Homo sapiens) (P11473 whole entry, looked up): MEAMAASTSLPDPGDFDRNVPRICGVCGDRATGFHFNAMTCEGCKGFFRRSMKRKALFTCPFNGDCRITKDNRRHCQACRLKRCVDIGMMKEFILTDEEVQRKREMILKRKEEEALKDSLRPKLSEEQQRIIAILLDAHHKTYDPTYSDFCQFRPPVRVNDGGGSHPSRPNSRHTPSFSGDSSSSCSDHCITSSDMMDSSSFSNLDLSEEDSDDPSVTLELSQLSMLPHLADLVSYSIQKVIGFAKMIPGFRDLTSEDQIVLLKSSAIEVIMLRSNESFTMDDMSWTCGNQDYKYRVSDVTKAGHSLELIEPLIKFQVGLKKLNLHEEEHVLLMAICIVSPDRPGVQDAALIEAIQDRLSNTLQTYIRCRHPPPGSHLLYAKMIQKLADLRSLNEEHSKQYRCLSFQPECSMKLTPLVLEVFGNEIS
Chain of Peroxisome proliferator-activated receptor delta (Homo sapiens) (Q03181 whole entry, looked up): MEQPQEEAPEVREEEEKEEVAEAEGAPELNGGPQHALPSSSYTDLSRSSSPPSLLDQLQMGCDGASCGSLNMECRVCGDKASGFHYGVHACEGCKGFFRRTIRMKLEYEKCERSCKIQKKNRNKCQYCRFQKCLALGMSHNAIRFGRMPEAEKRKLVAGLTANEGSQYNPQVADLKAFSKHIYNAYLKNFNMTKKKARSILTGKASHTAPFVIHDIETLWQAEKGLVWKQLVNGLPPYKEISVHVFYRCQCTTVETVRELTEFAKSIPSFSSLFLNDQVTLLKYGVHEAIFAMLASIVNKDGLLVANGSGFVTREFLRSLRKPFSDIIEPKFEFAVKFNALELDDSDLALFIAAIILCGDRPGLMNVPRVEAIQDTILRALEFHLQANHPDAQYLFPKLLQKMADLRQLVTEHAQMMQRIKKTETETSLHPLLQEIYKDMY
Chain of Peroxisome proliferator-activated receptor gamma (Homo sapiens) (P37231 whole entry, looked up): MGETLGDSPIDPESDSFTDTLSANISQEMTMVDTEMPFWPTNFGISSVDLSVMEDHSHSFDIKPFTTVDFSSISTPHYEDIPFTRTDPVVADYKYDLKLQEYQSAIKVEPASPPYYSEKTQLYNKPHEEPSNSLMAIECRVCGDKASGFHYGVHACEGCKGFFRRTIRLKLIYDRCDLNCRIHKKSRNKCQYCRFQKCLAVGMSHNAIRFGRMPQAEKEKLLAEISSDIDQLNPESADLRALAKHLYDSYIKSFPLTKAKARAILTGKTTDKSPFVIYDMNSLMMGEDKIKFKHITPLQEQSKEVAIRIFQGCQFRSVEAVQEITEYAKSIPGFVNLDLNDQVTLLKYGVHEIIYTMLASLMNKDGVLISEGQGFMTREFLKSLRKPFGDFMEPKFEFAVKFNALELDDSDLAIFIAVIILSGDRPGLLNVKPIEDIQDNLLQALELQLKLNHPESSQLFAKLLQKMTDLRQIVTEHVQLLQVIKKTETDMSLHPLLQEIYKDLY
Chain of Thyroid hormone receptor beta (Homo sapiens) (P10828 whole entry, looked up): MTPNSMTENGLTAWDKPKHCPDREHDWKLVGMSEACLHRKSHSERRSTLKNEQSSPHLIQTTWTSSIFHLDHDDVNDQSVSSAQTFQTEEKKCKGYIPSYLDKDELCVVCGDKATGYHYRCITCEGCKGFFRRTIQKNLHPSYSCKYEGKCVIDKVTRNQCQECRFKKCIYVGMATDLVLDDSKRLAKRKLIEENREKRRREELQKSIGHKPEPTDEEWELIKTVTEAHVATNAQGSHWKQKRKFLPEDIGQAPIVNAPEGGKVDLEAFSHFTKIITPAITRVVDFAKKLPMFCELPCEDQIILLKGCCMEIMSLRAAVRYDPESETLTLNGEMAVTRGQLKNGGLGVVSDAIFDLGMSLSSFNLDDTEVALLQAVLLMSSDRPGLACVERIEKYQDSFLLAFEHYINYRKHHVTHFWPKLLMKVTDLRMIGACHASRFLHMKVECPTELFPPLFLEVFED
Chain of Voltage-gated inwardly rectifying potassium channel KCNH2 (Homo sapiens) (Q12809 whole entry, looked up): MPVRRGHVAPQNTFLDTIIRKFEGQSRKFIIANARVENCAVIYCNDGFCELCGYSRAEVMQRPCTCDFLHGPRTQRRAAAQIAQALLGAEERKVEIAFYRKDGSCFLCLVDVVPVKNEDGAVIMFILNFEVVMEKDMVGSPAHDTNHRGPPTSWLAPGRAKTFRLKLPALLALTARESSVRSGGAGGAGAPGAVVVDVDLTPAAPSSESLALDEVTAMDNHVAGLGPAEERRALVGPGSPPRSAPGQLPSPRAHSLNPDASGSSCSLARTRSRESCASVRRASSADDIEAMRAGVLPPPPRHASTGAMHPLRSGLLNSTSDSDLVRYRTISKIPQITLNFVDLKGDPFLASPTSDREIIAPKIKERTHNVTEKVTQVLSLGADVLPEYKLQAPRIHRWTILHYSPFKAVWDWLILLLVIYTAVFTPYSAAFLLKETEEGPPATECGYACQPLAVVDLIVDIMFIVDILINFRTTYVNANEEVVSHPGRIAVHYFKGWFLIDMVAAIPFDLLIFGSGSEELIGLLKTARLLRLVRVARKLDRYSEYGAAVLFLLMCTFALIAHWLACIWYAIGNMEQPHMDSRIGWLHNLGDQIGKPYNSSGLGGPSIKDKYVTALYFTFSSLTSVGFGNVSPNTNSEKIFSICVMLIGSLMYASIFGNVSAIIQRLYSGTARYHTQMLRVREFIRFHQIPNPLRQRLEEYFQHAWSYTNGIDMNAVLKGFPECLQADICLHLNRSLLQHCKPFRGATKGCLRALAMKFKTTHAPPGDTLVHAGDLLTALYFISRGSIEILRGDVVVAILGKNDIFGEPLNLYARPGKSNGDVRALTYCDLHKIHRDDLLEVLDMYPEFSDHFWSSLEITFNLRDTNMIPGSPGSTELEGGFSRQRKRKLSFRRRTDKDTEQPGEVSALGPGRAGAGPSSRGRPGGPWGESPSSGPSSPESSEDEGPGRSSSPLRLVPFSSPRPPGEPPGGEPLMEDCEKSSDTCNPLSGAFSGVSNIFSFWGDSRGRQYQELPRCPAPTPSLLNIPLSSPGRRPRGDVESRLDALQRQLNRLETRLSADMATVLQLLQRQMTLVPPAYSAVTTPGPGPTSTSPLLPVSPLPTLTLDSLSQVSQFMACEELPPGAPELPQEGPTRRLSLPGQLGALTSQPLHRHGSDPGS

In the case of `C(=C/c1ccccc1)/c1ccccc1`, the compound was called inactive in [1], in [4], in assay [5], in assay [6], in assay [8] and in assay [9]. For the same compound, the max response in [2] was 11.7%; in assay [7] it was -10%; in assay [10] it was -6.97%; in assay [11], -3.93% (inactive). In assay [3], the Potency result is “inactive”. For the same compound, the activity change % (negative = inhibition) in assay [12] was -6.07% (inactive). In addition, the activation was -2.17% (inactive) in [13] and -0.123% (inactive) in [14].
For the compound `O=C1C=CCCC1`, the compound was classed as inactive in assay [1], in [4], in assay [8] and in assay [9]. Besides, the max response in assay [2] was -11%; in assay [7] it was 8.41%; in assay [10], -1.74%; in assay [11], -1.33% (inactive). The Potency entry in assay [3] and in [15] was “inactive” each time. The activity change % (negative = inhibition) in assay [12] is -3.89% (inactive). The activation is -3.28% (inactive) in assay [13] and -0.0951% (inactive) in [14].
On to `Cc1ccccc1C#N`, for which the compound was called inactive in assay [1], in assay [4], in assay [16], in [6] and in [8]. Besides, the max response in assay [2] was -5.92%; in assay [7], -8.62%; in [10], -10.7%; in [11], 15.6% (inactive). For the same compound, the Potency result in [3] and in assay [17] was “inactive” in each case. Further, the activity change % (negative = inhibition) in [12] is 4.81% (inactive). In assay [13], the activation is -0.804% (inactive).
As for `Clc1ccccn1`, the result in assay [1], in [16], in assay [6], in [8] and in assay [9] was inactive. In addition, the max response in assay [2] is 26.1%; in assay [7], -14.3%; in assay [10], -9.05%; in [11], 21.3% (inactive). Further, the Potency entry in assay [3], in assay [15] and in [17] was “inactive” throughout. Further, in [12], the activity change % (negative = inhibition) is -6.15% (inactive). Further, the activation was -3.75% (inactive) in assay [13] and -1% (inactive) in assay [14].
Turning to `CCOCCOCC`, the call in assay [1], in assay [18], in assay [4], in assay [5], in assay [16] and in assay [6] was inactive. For the same compound, the call in assay [8] was inactive. Moreover, the max response in assay [2] was -23%; in assay [7], -9.35%; in assay [10], -9.02%; in [11] it was 1.41% (inactive). Also, the Potency entry in assay [3], in assay [15] and in assay [17] was “inactive” throughout. In [12], the activity change % (negative = inhibition) is 12.3% (inactive). Besides, the activation in [13] was 0.0371% (inactive); in [14], -0.436% (inactive).
With `CC1CCC2CC1C2(C)C` (stereo unspecified), the outcome in [1], in [18], in assay [4], in assay [5] and in [8] was inactive. The activation in assay [19] is -2.14% (inactive); in assay [13], -0.467% (inactive); in assay [14] it was -0.9% (inactive). Also, the max response in [7] was -0.475%; in assay [10], 8.6%; in assay [11], 9.66% (inactive). Besides, the Potency entry in assay [15] and in assay [17] was “inactive” throughout.
Consider `O=C(O)c1ccccc1Cl`, for which the call in [1], in assay [4], in assay [16], in assay [6], in assay [8] and in assay [9] was inactive. Also, the max response is -1.82% in assay [2], 0.58% in [7], 6.35% in assay [10] and 2.61% (inactive) in assay [11]. Also, the Potency entry in assay [3], in assay [15] and in assay [17] was “inactive” throughout. In assay [12], the activity change % (negative = inhibition) was -4.08% (inactive). The figures for the activation in assay [13] and in assay [14] were -4.07% (inactive) and -0.473% (inactive), respectively.

For the origin of these results see PubChem BioAssay (NCATS).
